Consider five compounds from PubChem BioAssay.

The nature of experiment [1]: inhibitors of TNFa-induced NFkB p65 translocation, primary screen, imaging, HUVEC, MLSMR starter and 10KST1 sets (AID 438;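 active = inhibition above 20% together with a positive visual image hit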;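 note: compound added about 3h40 before a 20 min TNFalpha stimulation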;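 for inhibition: signal is the nuclear over cytoplasmic p65 intensity ratio per well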). The note with it: HUVEC TNFa-induced p65 nuclear translocation; cell count: measured here: nuclei count (cytotoxicity indicator), at 2.08 µM; inhibition: at 2 µM, stronger effect = higher value, 0% TNFa-plus-vehicle, 100% no-TNFa wells.
Experiment [2] is described as follows: reduction of polyQ htt aggregates in cells – imaging, exon1htt(103Q)mCFP cells, high-content imaging, primary screen (AID 483).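 For nuclei count: percent of the per-plate median nuclei count of sample wells.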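 Note: compound exposure lasted 3 days before fixation.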 As to conditions: exon1htt(103Q)mCFP cell line, aggregate imaging, at 2 µM; inhibition of aggregation: stronger effect = higher value; nuclei count: measured here: cell count, toxicity.
Experiment [3] is described as follows: endothelial E-selectin expression blockers – imaging, HUVEC, immunofluorescence, MLSMR starter and 10KST1 sets, primary screen (AID 487;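 active = visually confirmed hit in the image check and inhibition above 20%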;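 for inhibition: signal is fraction of cell area covered by stained E-selectin grains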;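 for nuclei count: 100% = median nuclei count of all wells on the same plate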). The note with it: HUVEC TNFalpha-induced E-selectin immunofluorescence imaging, at 2 µM; inhibition: stronger effect = higher value; nuclei count: measured here: cell number, toxicity.
Experiment [4] is described as follows: Primary imaging screen for DUSP6 inhibitors that restore phospho-Erk in transfected HeLa cells, chemical complementation (AID 609;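 active = compounds giving at least 50% inhibition in the cell-based MKP-3 phosphatase rescue imaging test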;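 for inhibition: phospho-Erk level distribution per well compared with pooled transfected vehicle control wells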). As to conditions: HeLa MKP-3 transfected, phospho-Erk imaging KS statistic, at 10 µM, cells stimulated with TPA for 15 min.
For experiment [5], the target named is Dual specificity protein phosphatase 6 (Homo sapiens) (UniProt Q16828). The experiment is described as above. The note with it: HeLa MKP-3 transfected, phospho-Erk imaging KS statistic; at 10 µM; stronger effect = higher value; cells stimulated with TPA for 15 min.
Chain of Dual specificity protein phosphatase 6 (Homo sapiens) (Q16828 whole entry, looked up): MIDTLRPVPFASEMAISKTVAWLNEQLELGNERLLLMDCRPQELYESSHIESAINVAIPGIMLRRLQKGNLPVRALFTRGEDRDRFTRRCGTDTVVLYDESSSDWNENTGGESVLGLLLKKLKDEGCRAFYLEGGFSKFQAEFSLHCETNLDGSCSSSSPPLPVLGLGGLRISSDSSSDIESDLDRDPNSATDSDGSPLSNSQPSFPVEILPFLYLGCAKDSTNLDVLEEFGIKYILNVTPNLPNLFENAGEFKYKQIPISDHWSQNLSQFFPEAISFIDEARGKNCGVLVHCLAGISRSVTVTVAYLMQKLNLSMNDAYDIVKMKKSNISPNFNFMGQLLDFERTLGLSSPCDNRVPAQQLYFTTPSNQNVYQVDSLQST
For experiment [6], the target named is Voltage-gated potassium channel subunit beta-2 (Rattus norvegicus) (UniProt P62483). The experiment in a line: inhibitors of rat Kvbeta2 reductase activity – biochemical, NADPH fluorescence, primary screen (AID 622;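 active = fluorescence slope higher than the sample average by over 3 SD, cut at about -0.22 in these data, passing the limit was not always enough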;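 note: slope of raw intensity against log time taken from 70 to 1610 s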). The note with it: recombinant KvBeta, 4-cyanobenzaldehyde reduction, at 10 µM, stronger effect = higher value.
Chain of Voltage-gated potassium channel subunit beta-2 (Rattus norvegicus) (P62483 whole entry, looked up): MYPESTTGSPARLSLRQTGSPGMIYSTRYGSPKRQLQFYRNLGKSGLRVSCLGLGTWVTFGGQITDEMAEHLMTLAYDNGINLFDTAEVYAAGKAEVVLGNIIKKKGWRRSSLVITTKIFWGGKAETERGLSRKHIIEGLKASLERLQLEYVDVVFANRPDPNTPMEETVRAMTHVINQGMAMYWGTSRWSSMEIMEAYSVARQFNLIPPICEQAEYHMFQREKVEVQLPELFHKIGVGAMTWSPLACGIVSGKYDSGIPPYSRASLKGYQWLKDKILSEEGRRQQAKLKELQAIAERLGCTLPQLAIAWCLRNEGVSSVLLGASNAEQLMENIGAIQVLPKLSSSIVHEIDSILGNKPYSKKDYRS
For experiment [7] the target is unchanged. The experiment in a line: enhancers of rat Kvbeta2 NADPH turnover – biochemical, NADPH fluorescence, primary screen (AID 623;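 active = NADPH fluorescence slope more negative than the mean of all samples by about 3 SD, 99.7% confidence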;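 note: fluorescence intensity change per second fitted from 20 to 320 s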). The note with it: Recombinant KvBeta, NADPH fluorescence decrease slope, 10 min; at 10 µM; stronger effect = lower value.
Experiment [8] concerns the target Alpha-2C adrenergic receptor (Homo sapiens) (UniProt P18825). The experiment in a line: compounds altering alpha2C-coupled GIRK flux – cell-based, HEK293 alpha2C/GIRK1/2, thallium flux, primary screen (AID 624;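 active = fluorescence slope after compound addition differing from the mean of all screened samples at 99.7% confidence, in either direction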;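 note: slope of fluorescence ratio to pre-addition baseline per second over 15 to 24 s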). As to conditions: thallium flux BTC fluorescence, at 10 µM, actives lie on both sides.
In experiment [9] the target is Muscarinic acetylcholine receptor M4 (Homo sapiens) (UniProt P08173). The experiment in a line: M4-linked GIRK flux change, two-sided – cell-based, HEK293 M4/GIRK, thallium flux, BTC-AM, M4 allosteric agonist project, primary screen (AID 625;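 active = fluorescence slope after compound addition differing from the mean of all tested samples at 99.7% confidence, mostly higher but some lower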;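 note: thallium influx through GIRK channels coupled to M4 in HEK293 cells with BTC-AM dye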). The note with it: at 10 µM, actives lie on both sides.
Chain of Muscarinic acetylcholine receptor M4 (Homo sapiens) (P08173 whole entry, looked up): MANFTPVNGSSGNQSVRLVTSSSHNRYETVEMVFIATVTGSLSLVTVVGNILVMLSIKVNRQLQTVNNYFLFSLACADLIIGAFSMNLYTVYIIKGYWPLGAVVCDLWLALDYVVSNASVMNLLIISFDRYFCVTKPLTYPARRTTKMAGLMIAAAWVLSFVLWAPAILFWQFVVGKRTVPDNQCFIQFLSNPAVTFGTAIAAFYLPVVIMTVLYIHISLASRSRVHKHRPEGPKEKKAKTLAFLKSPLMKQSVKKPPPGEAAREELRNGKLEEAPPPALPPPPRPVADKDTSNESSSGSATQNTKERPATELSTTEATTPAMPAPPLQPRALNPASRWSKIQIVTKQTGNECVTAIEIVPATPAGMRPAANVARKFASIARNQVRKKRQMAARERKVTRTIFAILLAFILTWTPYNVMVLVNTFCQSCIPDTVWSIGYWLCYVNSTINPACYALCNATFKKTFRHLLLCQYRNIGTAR
Experiment [10] is described as follows: inhibitors of larval lipid processing in zebrafish, primary screen, whole organism, PED6 fluorescence, gall bladder and intestine (AID 686;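 active = a full or partial loss of lipid-probe fluorescence in the fish gall bladder, intestine or both, judged by eye; inactive = no fluorescence loss, or compound toxic to the fish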;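 note: larvae 5 to 7 days old with five fish per well; signal comes from phospholipase A2 cleavage of quenched PED6 carried via bile; overnight exposure to compound and PED6 before scoring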). As to conditions: Zebrafish larvae PED6 lipid processing, fluorescence scoring; screened at 20 µM (by protocol).
A short description of experiment [11]: loss of swimming-algae plug formation – whole organism, Chlamydomonas reinhardtii, WT vs cilia-less mutant, absorbance, 96-well, primary screen (AID 463189;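 active = inhibition at or above 50% relative to wild type and mutant plate controls; inactive = inhibition below 50%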;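 note: 0% = wild type cc124 cells in DMSO and 100% = ciliumless bld1 mutant cells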). As to conditions: Chlamydomonas reinhardtii gravitaxis, OD600 absorbance, 2 days; at 10 µM; stronger effect = higher value.
The nature of experiment [12]: blockers of RIG-like receptor reporter activation – cell-based, Sendai virus stimulus, luciferase, 10K MLSCN set, TLR/RLR signaling modifier project, primary screen (AID 602276;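 active = inhibition at or above 50% at 10 µM; inactive = inhibition below 50%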;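 note: firefly luciferase from ISG56 promoter only with Renilla not read in this screen; 0% = Sendai virus plus DMSO and 100% = medium plus DMSO without virus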). As to conditions: HEK293 RL24 IRF3 luciferase reporter, at 10 µM, stronger effect = higher value.
Experiment [13] can be described thus: TLR3 IRF3 reporter activation blockers – cell-based, poly I:C stimulus, luciferase, 10K MLSCN set, primary screen (AID 602277;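 active = inhibition of the reporter signal at or above 50%; inactive = inhibition below 50%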). As to conditions: HEK293-TLR3 RL24 IRF3 luciferase reporter, at 10 µM, stronger effect = higher value.
The mark [14] stands for this setting: measured here: cell density z-score.
[15] abbreviates: measured here: nuclear c-Myc green intensity z-score.
The mark [16] stands for this setting: measured here: nuclear pErk red intensity z-score, stronger effect = higher value.

The source made the active and inactive calls.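 Rule for the calls, unless noted: active = visual image review flags a hit and inhibition of aggregation exceeds 20%; inconclusive = visual hit but inhibition at or below 20%; inactive = no hit on visual image review.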

Chain of Alpha-2C adrenergic receptor (Homo sapiens) (P18825 whole entry, looked up): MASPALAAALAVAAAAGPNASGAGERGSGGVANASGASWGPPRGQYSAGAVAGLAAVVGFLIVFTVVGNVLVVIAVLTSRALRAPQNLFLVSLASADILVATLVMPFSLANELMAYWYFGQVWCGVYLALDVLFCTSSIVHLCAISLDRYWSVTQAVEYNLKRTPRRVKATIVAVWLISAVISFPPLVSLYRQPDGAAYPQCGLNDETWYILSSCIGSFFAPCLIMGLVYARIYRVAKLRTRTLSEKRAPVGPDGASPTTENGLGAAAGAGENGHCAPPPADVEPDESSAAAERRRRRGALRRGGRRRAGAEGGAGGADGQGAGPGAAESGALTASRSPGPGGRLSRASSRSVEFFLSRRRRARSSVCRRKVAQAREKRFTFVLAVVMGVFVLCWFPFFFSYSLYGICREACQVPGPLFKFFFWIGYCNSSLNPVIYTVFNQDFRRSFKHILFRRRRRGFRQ

As for `Cc1nnc(NCc2n[nH]c(=O)c3ccccc23)c2ccccc12`, in [1], the cell count turned out to be 459. Besides, the inhibition (as a rule, the change of the read-out against control, counted positive when it falls) in experiment [1] was -4.7% (inactive); in experiment [3], -23.8% (inactive); in experiment [5] it was 7.21% (inactive); in experiment [11] it was -15.8% (inactive); in experiment [12], 4.22% (inactive); in experiment [13] it was -7.48% (inactive). Besides, in experiment [2], the inhibition of aggregation was -19.6% (inactive). Further, the nuclei count in [2] stood at 51.5%; in experiment [3] it was 118%. Moreover, the z-score was -2.3 in [4] (setting [14]), 1.26 in experiment [4] (setting [15]) and 1.58 in experiment [4] (setting [16]). Also, the fluorescence slope is -0.502 (inactive) in experiment [6] and 0.0052 (inactive) in experiment [9]. The NADPH fluorescence slope in experiment [7] is -0.000115 (inactive). In experiment [8], the slope was 0.00499 (inactive). The compound was called inactive in experiment [10].
On to `Cc1cc(Cn2ccnc2)c(C)cc1Cn1ccnc1`, for which the cell count in experiment [1] worked out at 637. In addition, the inhibition in experiment [1] is -4.4% (inactive); in experiment [3], -55.4% (inactive); in experiment [5], -7.67% (inactive); in [11], 139% (active); in experiment [12], 19.2% (inactive); in experiment [13], 17.7% (inactive). Moreover, the inhibition of aggregation in experiment [2] is 7.9% (inactive). Further, the nuclei count was 100% in [2] and 124% in experiment [3]. Also, the z-score in [4] (setting [14]) is -0.00236; in experiment [4] (setting [15]), 1.89; in experiment [4] (setting [16]), -0.864. In addition, the fluorescence slope is -0.463 (inactive) in experiment [6] and 0.0041 (inactive) in experiment [9]. In addition, the NADPH fluorescence slope in [7] was -0.000121 (inactive). For the same compound, the slope in experiment [8] is 0.00445 (inactive). Besides, the call in experiment [10] was inactive.
Consider `Cc1ccc(-c2nnc(-c3cccc(Br)c3)o2)cc1`, for which the cell count in [1] worked out at 512. Further, the inhibition in [1] was -1.8% (inactive); in [3], -41.7% (inactive); in experiment [5], -15.1% (inactive); in experiment [11], 8.63% (inactive); in [12], -18% (inactive); in [13] it was -64% (inactive). Also, the inhibition of aggregation in experiment [2] is -23.2% (inactive). Moreover, the nuclei count is 96.1% in experiment [2] and 126% in experiment [3]. For the same compound, the z-score in experiment [4] (setting [14]) amounted to 0.516; in experiment [4] (setting [15]) it was 0.261; in experiment [4] (setting [16]) it was 0.911. The fluorescence slope in [6] is -0.487 (inactive); in [9], 0.00652 (inactive). Besides, the NADPH fluorescence slope in [7] is -9.8e-05 (inactive). Besides, the slope in experiment [8] was 0.00623 (inactive). In addition, the outcome in [10] was inactive.
Regarding `CCCC1Cc2c(sc3ncnc(N)c23)CO1` (stereo not given), in [1], the cell count stood at 492. For the same compound, the inhibition was -5.3% (inactive) in [1]; -49.3% (inactive) in experiment [3]; -1.98% (inactive) in [5]; 1.24% (inactive) in experiment [11]; -2.55% (inactive) in experiment [12]; 5.36% (inactive) in experiment [13]. Besides, the inhibition of aggregation in experiment [2] is -8% (inactive). Further, the nuclei count amounted to 80.5% in experiment [2] and 139% in [3]. Moreover, the figures for the z-score in experiment [4] (setting [14]), in experiment [4] (setting [15]) and in experiment [4] (setting [16]) were -0.574, -0.569 and 0.241, respectively. For the same compound, the fluorescence slope was -0.411 (inactive) in [6] and 0.00429 (inactive) in experiment [9]. Further, in experiment [7], the NADPH fluorescence slope was -4.2e-05 (inactive). Further, the slope in experiment [8] was 0.00633 (inactive). Besides, the compound was classed as inactive in experiment [10].
With `CC(C)CNC(=O)c1c(N)n(/N=C/c2ccccn2)c2nc3ccccc3nc12`, in experiment [1], the cell count was 533. The inhibition is -2.3% (inactive) in experiment [1]; -33.4% (inactive) in [3]; 4.37% (inactive) in experiment [5]; 31.2% (inactive) in experiment [11]; -0.468% (inactive) in experiment [12]; -13.1% (inactive) in experiment [13]. Further, in experiment [2], the inhibition of aggregation was -1.4% (inactive). The nuclei count came to 105% in experiment [2] and 129% in [3]. For the same compound, the z-score in experiment [4] (setting [14]) is 1.46; in experiment [4] (setting [15]) it was -0.805; in [4] (setting [16]), -0.75. Moreover, the fluorescence slope in [6] is -0.43 (inactive); in experiment [9], 0.0059 (inactive). For the same compound, the NADPH fluorescence slope in experiment [7] is -3.5e-05 (inactive). For the same compound, the slope in experiment [8] is 0.00506 (inactive). Besides, in experiment [10], the call was inactive.
